The source of these data is PubChem BioAssay AID430 (Sanford-Burnham Center for Chemical Genomics, 2006).

The whole screen tested about 63,000 compounds, of which about 1,100 (1.7%) were called active. Rule as the data show it: active = cytotoxicity above about 50%; inactive = the rest. The full list was thinned out, with actives kept by preference. Potency and affinity values are given separately.

This test is described as follows: cytotoxicity in HPDE-C7 cells, cell-based, fluorescence, HTS (AID 430).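 Also: cells exposed to compound for 48 hours before viability readout; 0% = vehicle and 100% = reference cytotoxic drug.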 The settings on record: HPDE-C7 pancreatic duct cells viability, at 10 µM, hits give high values.
For the compound `COCCn1c(N)c(C(=O)NCc2cccs2)c2nc3ccccc3nc21`, the cytotoxicity was -11.2% (inactive).

Turning to `CC1CC(C)CN(C(=O)C(NS(=O)(=O)c2ccc3c(c2)oc(=O)n3C)C(C)C)C1` (configuration not stated), the cytotoxicity is 9.9% (inactive). Under `Cc1nc2c(C(=O)O)cnn2c(C)c1Cc1ccccc1F` stands -26.4% (inactive); under `COCCn1nnnc1C(c1ccc(OC)cc1)N1CCC(C)CC1` (configuration not stated), -5.9% (inactive); under `CC(C)c1ccc(Nc2nc(NCc3ccco3)nc(N3CCOCC3)n2)cc1`, 27.5% (inactive). Turning to `Cc1cccc(CS(=O)(=O)Cc2ccc(C(=O)NCc3cccnc3)o2)c1`, the cytotoxicity is -7.1% (inactive). `O=C(Cn1ncc2c(=O)oc3ccccc3c21)N1CCc2ccccc2C1`: the cytotoxicity was -15.7% (inactive).

Regarding `COc1ccc(C2C3=C(N=C4SCC(=O)N42)c2ccccc2CC3)cc1OC` (configuration not stated), the cytotoxicity was 19.3% (inactive).

In the case of `O=C(O)c1[nH]c2ccc(Cl)cc2c1CC(=O)N1CCN(C(=O)c2ccco2)CC1`, the cytotoxicity was -1% (inactive).

In the case of `O=C(Nc1ccc2nc(-c3ccco3)c(-c3ccco3)nc2c1)N1CCCCCC1`, the cytotoxicity was 29.1% (inactive).

As to `O=C(c1ccc(Br)s1)N1CCN(Cc2ccc3c(c2)OCO3)CC1`, the cytotoxicity is 11.8% (inactive).

For the compound `COc1ccc(NC(=O)CS(=O)CC(=O)Nc2cc(Cl)ccc2OC)cc1` (configuration not stated), the cytotoxicity is -12.2% (inactive). As to `CC1CCCCN1S(=O)(=O)c1ccc(NC(=O)c2cccc(-n3cnnn3)c2)cc1` (configuration not stated), the cytotoxicity was 30% (inactive). Regarding `COc1ccc2[nH]c(=O)c(CN(C(=O)c3ccccn3)C3CCCCC3)cc2c1`, the cytotoxicity is -30.2% (inactive). Take `O=C(c1ccccc1F)N1CCN(c2cccc(C(F)(F)F)c2)CC1`: the cytotoxicity was -5% (inactive). For `CCC(C)C(NC(=O)C1CCC(C)CC1)C(=O)NC(C(=O)OC)C(C)C` (configuration not stated), the cytotoxicity was -5.2% (inactive). `O=C(OCc1cc2ccccc2[nH]c1=O)c1ccco1`: the cytotoxicity was 20.9% (inactive). For `Cn1c(Cc2ccccc2)nnc1SCC(=O)Nc1ccccc1N1CCOCC1`, the cytotoxicity was 2.9% (inactive). As to `Oc1ccc2ccccc2c1C=NC12CN3CCN(CN(C3)C1)C2`, the cytotoxicity is 0.3% (inactive).

Consider `CCC(C)(C)n1nnnc1C(c1cc2cc(OC)ccc2[nH]c1=O)N1CCc2ccccc21` (configuration not stated), for which the cytotoxicity is 2.6% (inactive). Then `O=C(Nc1nc2c(s1)CCCC2)c1cc2n(n1)C(C(F)(F)F)CC(C1CC1)N2` (configuration not stated), with 45.6% (inactive). For the compound `COc1ccccc1-n1c(=O)[nH]c2c(C(N)=O)nc(-c3cccnc3)nc21`, the cytotoxicity was 20.4% (inactive).

For `COc1ccc(S(=O)(=O)NCCc2csc(C)n2)cc1C`, the cytotoxicity is 0.1% (inactive). `CCOC(=O)c1c(C)[nH]c(C(=O)OC/C(O)=C(\C#N)c2nc3ccccc3[nH]2)c1C`: the cytotoxicity is 89.8% (active). Turning to `Cc1cc(=O)n2c3c(sc2n1)C(=O)N(Cc1ccccc1)C3=O`, the cytotoxicity is 3.8% (inactive). `OC(CCN1CCCC1)(c1ccccc1)C1CCCCC1` (configuration not stated): the cytotoxicity is 8.5% (inactive). For `CCn1c(=O)n(CC(=O)Nc2cccc(OC)c2)c(=O)c2ccccc21`, the cytotoxicity was -12.1% (inactive). On to `CS(=O)(=O)N(CC(=O)NCc1ccco1)Cc1ccc(Cl)cc1`, for which the cytotoxicity is -9.3% (inactive). For the compound `N#CC1=C(SCC(=O)c2ccccc2)NC2=C(C(=O)CCC2)C1c1ccco1` (configuration not stated), the cytotoxicity is 54.3% (active).

`COc1cc(-c2nnc3sc(-c4ccncc4)nn23)cc(OC)c1OC`: the cytotoxicity is -12.2% (inactive). For `CCOc1ccc2nc(NCCO)[nH]c2c1`, the cytotoxicity was -2.1% (inactive). For the compound `CCn1c(=O)cc(OCC(=O)NCc2ccco2)c2ccccc21`, the cytotoxicity is 5.8% (inactive). As for `COC(=O)CC(=O)CSc1nc2c(cc1C#N)CCC2`, the cytotoxicity was 76.1% (active). Regarding `COc1cccc(-c2nc(NCC3CCCO3)c3ccccc3n2)c1O` (configuration not stated), the cytotoxicity was 52.2% (active). In the case of `O=S(=O)(c1cccc(-c2nnc(SCc3ccc(Cl)cc3)o2)c1)N1CCCCC1`, the cytotoxicity is -2.9% (inactive). As to `COc1cc(C(=O)Nc2ccccn2)cc(OC)c1OC`, the cytotoxicity is 5.4% (inactive). Take `CC(C)(C#CCN1CCCC1)OCCC#N`: the cytotoxicity is -16.7% (inactive). As for `CCOc1ccc(-n2nnnc2SCC(=O)c2ccccc2)cc1`, the cytotoxicity was 59.8% (active). For the compound `CCOC(=O)CN1C(=O)C(O)=C(C(C)=O)C1c1ccccc1` (configuration not stated), the cytotoxicity is -3.4% (inactive).

Take `CCOc1ccccc1NC(=O)CSc1nccn1-c1ccccc1`: the cytotoxicity is -12.5% (inactive).

`COc1ccc(C(=O)N2CCN(c3cccc(Cl)c3)CC2)c(OC)c1`: the cytotoxicity was 44.1% (inactive).

As to `CCN(C(=O)CSc1nc2nc(C)cc(C)n2n1)c1cccc(C)c1`, the cytotoxicity is -9% (inactive). Then `CCN1CCN(c2ncc(C(=O)Nc3cc(Cl)c(OC)cc3OC)c3ccccc23)CC1`, with 16% (inactive); and `CCOC(=O)c1[nH]c2ccc(OCC)cc2c1NC(=O)CN1CCN(c2ccccn2)CC1`, with 8.8% (inactive); and `Cc1cccc(N=c2oc3cc(O)ccc3cc2C(N)=O)c1`, with 59.6% (active). Regarding `CCn1c(SCC(=O)N2CCN(c3ccccc3F)CC2)nnc1-c1ccoc1C`, the cytotoxicity was -0.9% (inactive). With `OC(CCN1CCCCC1)(c1ccccc1)C1CCCCC1` (configuration not stated), the cytotoxicity was -15.8% (inactive). Under `C=CCn1cnc2c(c1=O)c1nc3ccccc3nc1n2-c1ccccc1` stands 1.4% (inactive); under `CCN(CC)c1ccc2cc(-c3nnc(-c4ccncc4)o3)c(=O)oc2c1`, 59.2% (active); under `CCOc1ccc(NS(=O)(=O)c2ccc(SC)cc2)cc1`, 7.2% (inactive). `CN(C)S(=O)(=O)c1ccc(-c2ccccc2)cc1`: the cytotoxicity is -2.3% (inactive). For `C=CCn1c(SCc2csc(C)n2)nc2scc(-c3ccc(C)o3)c2c1=O`, the cytotoxicity was 86.5% (active). With `Cc1cc(C(=O)NCCCN2CCOCC2)n(-c2ccccc2)n1`, the cytotoxicity is 1.2% (inactive). For `CCOC(=O)CN1C(=O)COc2ccc(Cl)cc21`, the cytotoxicity was -8.8% (inactive). Turning to `CCCN(CCC)S(=O)(=O)c1ccc(C(=O)Nc2nnc(CSC)o2)cc1`, the cytotoxicity is 12.6% (inactive). Then `O=C(CSc1nnc(-c2ccc(O)cc2)n1Cc1ccco1)c1cccs1`, with -1.1% (inactive). Under `Cc1cc(C)c2cc3c(ccn3C3OC[C@H](O)[C@H](O)[C@H]3O)cc2n1` (some centres not stated) stands -2.7% (inactive); under `COc1ccc(OC)c(-c2cc(C(=O)Nc3cc(C)n(Cc4ccc(Cl)cc4)n3)no2)c1`, 62.5% (active); under `CC(=O)Nc1ccc(S(=O)(=O)NCc2cn3c(C)csc3n2)cc1`, 10.5% (inactive).

Regarding `O=C1c2ccccc2-c2nccnc21`, the cytotoxicity was -15.6% (inactive). Consider `CCOC(=O)N1CCN(C(=O)CSc2nnc(-c3cccc(OC)c3)o2)CC1`, for which the cytotoxicity is -7.7% (inactive). Consider `O=c1cc(-c2ccccc2)[nH]c2ccccc12`, for which the cytotoxicity is 60.9% (active). For `COc1ccccc1C1C=C(c2ccccc2)Nc2nnnn21` (configuration not stated), the cytotoxicity is 29.6% (inactive).

Consider `O=C(CCN1CCN(CCC(=O)c2ccccc2)CC1)c1ccccc1`, for which the cytotoxicity is -22.9% (inactive). `COc1cc(CN2CCSCC2)cc(OC)c1OC`: the cytotoxicity is -9.5% (inactive).

Take `O=c1nc(-c2ccccc2)cc(-c2ccccc2)[nH]1`: the cytotoxicity was -1.2% (inactive). Consider `S=C1SCN(Cc2ccccn2)CN1Cc1ccco1`, for which the cytotoxicity was 64.7% (active). As to `COCCn1c(N)c(S(=O)(=O)c2cccs2)c2nc3ccccc3nc21`, the cytotoxicity was 5% (inactive). Turning to `COc1ccc(C2=CC(c3sccc3C)n3nnnc3N2)cc1` (configuration not stated), the cytotoxicity was 12.4% (inactive). On to `CCn1c2ccccc2c2cc(NC(=O)c3ccco3)ccc21`, for which the cytotoxicity is 57.2% (active). For `CC(=O)N(Cc1cc(=O)[nH]c2ccccc12)c1cccc(C)c1`, the cytotoxicity is 12% (inactive). On to `COc1ccccc1N1CCN(C(=O)Nc2cccc(C)c2)CC1`, for which the cytotoxicity was -2.6% (inactive). Then `CCOc1cccc2c1OC1(C)CC2NC(=O)N1c1cccc(F)c1` (configuration not stated), with -12.1% (inactive); and `CSc1nc2ccc(NS(=O)(=O)c3ccc(Cl)s3)cc2s1`, with 55.3% (active); and `COc1ccc([C@@H]2[C@H]3CN(C(C)=O)CC=C3C(C#N)=C(N)C2(C#N)C#N)c2ccccc12`, with -8.9% (inactive). With `CC1CCCCN1CCn1cnc2c([nH]c3ccccc32)c1=O` (configuration not stated), the cytotoxicity was -2.1% (inactive).

With `CCOC(=O)c1c(C)oc2c1cc(O)c1ccccc12`, the cytotoxicity is 15.4% (inactive). With `O=S(=O)(c1ccc2ccccc2c1)N1CCCCC1`, the cytotoxicity was -5.5% (inactive). Regarding `c1coc(-c2nc3nc4ccccc4n3nc2-c2ccco2)c1`, the cytotoxicity was 77.5% (active).

In the case of `COc1ccccc1Nc1nc2ccccc2n1C`, the cytotoxicity is -9% (inactive). Under `COc1cc(-c2nnc(COc3ccc4cc(Br)ccc4c3)o2)cc(OC)c1OC` stands 78.6% (active). Turning to `CCCc1cc(C(=O)NC2CCCC2)no1`, the cytotoxicity is -4.5% (inactive). As to `COc1ccccc1-c1nc(-c2ccncc2)no1`, the cytotoxicity was 2.1% (inactive). Then `COc1ccc(C2CC(c3c(O)cc(C)oc3=O)=NCCS2)c(OC)c1` (configuration not stated), with 71.1% (active); and `COc1ccc(-c2[nH]ncc2-c2cnn(-c3ccccc3)c2)c(O)c1`, with -0.4% (inactive). As to `CCc1c(C)nc2cc(-c3ccc(OC)c(OC)c3)nn2c1N1CCCC1`, the cytotoxicity was 8.9% (inactive). `COc1nc(Oc2ccc(C(=O)OCC(N)=O)cc2)nc(N(C)C)n1`: the cytotoxicity was 3.8% (inactive).

On to `CCc1ccc(-c2nc(CN3CCC(C(=O)N4CCN(c5ccccc5)CC4)CC3)c(C)o2)cc1`, for which the cytotoxicity was 66% (active). For `Cc1ccc(-c2cc(C(=O)N3CCOCC3)c3ccccc3n2)cc1`, the cytotoxicity was -8.5% (inactive). For the compound `CCSc1nnc(NC(=O)c2cnccn2)s1`, the cytotoxicity was -7% (inactive). `CC(=O)NC(c1ccco1)c1ccc2cccnc2c1O` (configuration not stated): the cytotoxicity was 31.1% (inactive).

Turning to `CCOC(=O)c1sc(NC(=O)c2cc3c(C)nn(-c4ccccc4)c3s2)nc1C`, the cytotoxicity was 4% (inactive). As for `CC(=O)N1CCc2cc(S(=O)(=O)NCCN3CCC(C)CC3)ccc21`, the cytotoxicity is 2.7% (inactive). In the case of `Cc1csc(NC(=O)c2ccco2)n1`, the cytotoxicity is -14.7% (inactive). For the compound `Cc1ccc(S(=O)(=O)Cc2ccc(C(=O)N3CCN(c4cc(C)ccc4C)CC3)o2)cc1`, the cytotoxicity is 17.5% (inactive). For `CCC(C)SCc1nc2ccccc2[nH]1` (configuration not stated), the cytotoxicity was -5.4% (inactive). Take `COC(=O)c1ccc(NC(=O)C2CCCN2S(=O)(=O)c2ccc(F)cc2)cc1` (configuration not stated): the cytotoxicity was 2.5% (inactive). Under `CCN(CC)c1ccc(NC(=O)c2c(OC)cccc2OC)c(C)c1` stands 0.4% (inactive); under `CCOC(=O)c1[nH]nc(C(=O)c2ccc(Br)cc2)c1O`, -10.7% (inactive); under `Nn1c(SCC(=O)NCc2ccccc2)nnc1C1CC1`, 6.6% (inactive). For `Cn1nccc1C(=O)NCCN1C(=O)OC(C)(C)C1(C)O` (configuration not stated), the cytotoxicity was -1.1% (inactive). On to `CCC(=O)NC1=C(C#N)C2(CCCC2)Cc2ccccc21`, for which the cytotoxicity is 10.4% (inactive).
